JMJD2A Tudor inh: blocks the human JMJD2A Tudor domain; O75164; AlphaScreen JMJD2A-Tudor / H3K4me3 peptide binding; Potency, µM (doses to about 114 µM), inactives show top-dose activity change, negative = inhibition, usual class: inhibitors; 390,000 tested, 4.4% active; note: % is set by controls: 0 for no effect and ±100 for the full control effect; nearly all actives have a fitted effect of over 50% in size
BAZ2B inh: inhibitors of human BAZ2B bromodomain; Q9UIF8; AlphaScreen BAZ2B-H3K14Ac peptide displacement; Potency, µM (series often up to 114 µM), without a hit: at the highest dose activity change, negative = inhibition, usual class: inhibitors; 360,000 tested, 4.4% active; AID 504333; note: % is set by controls: 0 for no effect and ±100 for the full control effect; nearly all actives have a fitted effect of over 60% in size
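Protein-peptide AlphaScreen: BAZ2B 50 nM, b-H3K14Ac 50 nM, 1x PBS pH 7.4 + 0.01% Tween-20. Preincubation 30 min RT; cpd 30 min RT (top 110 uM); beads 20 min RT, light-protected.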
PLK1 PBD inh: PLK1 (human) polo-box domain binding inhibition | Plk1 PBD binding of FITC phosphopeptide, fluorescence polarization | Potency, µM, for the others: max response, negative = inhibition, usual class: inhibitors | 360,000 tested, 2.8% active; note: series mostly up to about 57 µM; % is set by controls: 0 for no effect and ±100 for the full control effect; nearly all actives have a fitted effect of over 65% in size
Target sequence (P53350 whole entry, looked up, the tested form may be a part): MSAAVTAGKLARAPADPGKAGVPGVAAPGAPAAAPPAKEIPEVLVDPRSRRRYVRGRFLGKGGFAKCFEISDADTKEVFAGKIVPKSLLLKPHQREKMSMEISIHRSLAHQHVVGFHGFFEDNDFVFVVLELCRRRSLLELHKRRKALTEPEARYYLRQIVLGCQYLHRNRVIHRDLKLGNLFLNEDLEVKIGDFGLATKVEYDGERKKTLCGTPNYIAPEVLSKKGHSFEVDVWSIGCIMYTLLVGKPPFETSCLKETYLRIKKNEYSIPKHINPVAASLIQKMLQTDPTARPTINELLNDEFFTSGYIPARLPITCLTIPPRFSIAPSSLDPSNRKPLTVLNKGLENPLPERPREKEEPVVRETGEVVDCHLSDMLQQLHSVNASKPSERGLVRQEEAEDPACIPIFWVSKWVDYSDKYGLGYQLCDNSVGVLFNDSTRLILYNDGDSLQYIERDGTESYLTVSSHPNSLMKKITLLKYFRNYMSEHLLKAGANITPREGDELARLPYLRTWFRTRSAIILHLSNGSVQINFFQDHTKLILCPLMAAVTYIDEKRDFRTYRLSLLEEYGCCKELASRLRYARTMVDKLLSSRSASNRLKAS
HP1b binding inh: blocks HP1-beta chromodomain binding to methylated histone tails | 390,000 tested, 0.56% active | P83916 | Potency, µM (titrated, usually from 114 µM), inactives show top-dose activity change, negative = inhibition, most hits filed as inhibitors | AID 540317 | AlphaScreen HP1-beta / biotin-H3K9me3 peptide binding; note: nearly all actives have a fitted effect of over 70% in size
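Compound inhibition of the preformed complex between 50 nM HP1-beta and 50 nM biotinylated H3K9me3 peptide was read by AlphaScreen. Buffer was PBS pH 7.4 with 0.01% Tween-20. Incubations ran 30 min at room temperature, with 10 ug/mL donor/acceptor beads.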
Sfp inh: inhibitors of Bacillus subtilis Sfp phosphopantetheinyl transferase; Q9F4F7; Biochemical Sfp PPTase activity, qHTS; Potency, µM, for the others: largest response in the series, negative = inhibition, actives largely listed as inhibitors; 310,000 tested, 3.5% active;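 note: the enzyme is Sfp with the accession as filed and its product quenches rhodamine fluorescence; 0% = enzyme reaction without inhibitor and -100% = no enzyme wells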
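After 15 min at room temperature with compound, 15 nM Sfp received 5 uM rhodamine-CoA plus 12.5 uM BHQ-2-ybbR (50 mM Hepes pH 7.6, 10 mM MgCl2). Rate came from the fluorescence difference over 30 min, ex 525/em 598 nm.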
G9a inh: G9a (human) methyltransferase inhibition. Q96KQ7. G9a H3K9 monomethylation, AlphaScreen, 2 h. Potency, µM (top dose mostly 102 µM), inactives show at the highest dose activity, negative = inhibition, actives largely listed as inhibitors. 350,000 tested, 8.8% active; note: % is set by controls: 0 for no effect and ±100 for the full control effect; nearly all actives have a fitted effect of over 75% in size
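AlphaScreen read-out: biotin-H3K9 peptide (500 nM) methylation by 20 nM enzyme with 20 uM SAM, 2 h at room temperature after 15 min compound preincubation; anti-monomethyl H3K9 antibody plus donor/acceptor beads, 10 min dark.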
* = called active by the depositor; ? = inconclusive; . = no result shown; [ ] = dose if it differs, or a comment. In the library only some 12% were active in any assay of this set; here they are far more common. Calls come from the whole dose curve; as a rule, active = well fitted curve in the direction sought with a large enough effect; inconclusive = small, poorly fitted or top-dose-only effect, or another doubt; inactive = no such curve, though single readings can be large; an effect the other way counts as inactive or inconclusive. Potency is the fitted concentration of half-maximal effect.

SMILES	JMJD2A Tudor inh	BAZ2B inh	PLK1 PBD inh	HP1b binding inh	Sfp inh	G9a inh
C=CCn1c(-c2cc3cccc(OC)c3o2)n[nH]c1=S	39.8µM*	?	-18.0%	29.1%	-11.4%	6.31µM*
O=C(COC(=O)C1CC2CCCC(C1)C2=O)NC1CCCCC1 (stereo not given)	-10.8%	7.3%	-4.9%	29.4%	.	8.3%[12.7 µM]
Cc1ccccc1OCc1nnc(SCc2cc(=O)[nH]c3ccccc23)n1-c1ccccc1	-30.9%	-8.1%	-8.6%	6.5%	56.2µM*	4.0%
CCn1nc(NS(=O)(=O)c2ccc([N+](=O)[O-])cc2)c2cc3cccc(C)c3nc21	?	?	-25.7%	-23.0%	4.6%	17.8µM*
O=C(C[n+]1ccc2ccccc2c1)c1cccc2ccccc12	-29.1%	-18.6%	23.8µM*	19.2%	-12.6%	28.2µM*
O=C(NNc1nc(-c2ccccc2)cs1)c1ccc(F)cc1	-19.0%	-28.6%	-2.9%	17.7%	?	20µM*
CCCCC1=CC2=C(OC(C)=O)C(=O)C(C)(OC(=O)C3CCCC3)C(=O)C2=CO1 (stereo not given)	.	.	.	.	-13.1%	.
O=C(O)/C=C\c1ccc(O)c(O)c1	.	.	.	.	35.5µM*	2.51µM*
N#C/C(=C\c1ccco1)C(=O)Nc1cccc2ncccc12	-19.2%	3.6%	-1.5%	31.7%	17.5%	50.1µM*
CCC/C=C(\CCC)C(NS(=O)(=O)c1ccc(-c2ccccc2)cc1)c1ccc(C(=O)OC)cc1 (stereo not given)	.	.	.	.	8.6%	.
COc1ccc(C(=O)NC(=S)N2CCNC(=O)C2)cc1Br	35.5µM*	?	?	-16.1%	-3.3%	.
O=C(c1ccccc1)c1ccccc1C(=O)N1CCOCC1	-11.0%	-4.5%	1.4%	11.9%	19.3%	19.8%[59 µM]
OC[C@H]1O[C@@H](n2cnc3cncnc32)[C@H](O)[C@@H]1O	.	.	.	.	26.6%	-3.2%[59 µM]
CCNC(=O)c1ccccc1-c1nc(-c2ccccc2OC)no1	4.3%	-1.6%	2.1%	45.6%	9.3%	-8.5%
Cc1ccc2cccc(NC(=O)C(C)Oc3ccc(Cl)cc3Cl)c2n1 (stereo not given)	39.9%	34.8%	.	107.3%	.	59.0%[59 µM]
Cc1cc2cc(C(=O)N3CCc4c([nH]c5ccccc45)C3c3ccccn3)ccc2o1 (stereo not given)	35.5µM*	39.8µM*	3.2%	-18.3%	-18.8%	?
Cc1nc(SCC(=O)NC2CCS(=O)(=O)C2)c2c3c(sc2n1)CCCC3 (stereo not given)	-11.0%	4.1%	-20.2%	19.8%	.	50.1µM*
COc1ccc(S(=O)(=O)N2CCC(N3CCCCC3)CC2)cc1	8.91µM*	70.8µM*	-1.3%	?	?	?
Cc1ccc(C)c(NC(=S)NC(NC(=O)N(C)C)C(Cl)(Cl)Cl)c1 (stereo not given)	-31.4%	10.4%	-10.7%	16.0%	9.9%	4.47µM*
Cc1cccc(NC(=O)/C(C#N)=C\c2cccnc2)c1	-13.7%	8.2%	0.0%	-4.2%	9.7%	50.1µM*
Cc1ccccc1N(CC(=O)N1CCN(c2ccccc2)CC1)S(C)(=O)=O	-17.9%	-3.7%	-21.3%	22.6%	-5.3%	50.1µM*
CCc1ccc(CNC(=O)CCS(=O)(=O)Cc2ccc(C)cc2)cc1	2.1%	-1.3%	-1.0%	19.1%	-1.6%	.
COCCN(C(=O)CSc1nnc(-c2ccco2)n1C)c1c(N)n(CC(C)C)c(=O)[nH]c1=O	-6.8%	-8.3%	-13.2%	43.0%	.	-6.4%[12.7 µM]
COCC(=O)Nc1nc2n(n1)C(c1ccccc1)CC(c1ccc(OC)cc1)N2 (stereo not given)	56.2µM*	?	-26.7%	32.2%	-7.1%	?
CN(C)C(=S)Nc1ccc(Cc2ccncc2)cc1	-26.6%	8.1%	-24.9%	7.2%	-25.5%	.
SMILES	JMJD2A Tudor inh	BAZ2B inh	PLK1 PBD inh	HP1b binding inh	Sfp inh	G9a inh
COc1ccc(CC(=O)NC2CC2)cc1OC	-22.4%	-0.9%	-5.7%	56.0%	11.8%	5.8%
COc1ccc(CCNC(=O)c2cc(C3CC3)nc3c2cnn3C(C)C)cc1	9.8%	48.9%	-3.4%	54.1%	.	24.3%[12.7 µM]
CCSC1=C(C#N)C(c2ccc(F)cc2)CC(=O)N1 (stereo not given)	-3.4%	5.5%	-3.9%	32.3%	-4.2%	-13.4%
CC(C)(C)c1nn(-c2ccccc2)c2[nH]c(=O)c(C=O)cc12	0.0%	-11.8%	-12.0%	46.5%	16.0%	?
CN=c1scc(C)n1/N=C/c1ccc2c(c1)OCO2	?	39.8µM*	-6.6%	-37.4%	-4.7%	?
O=C(COC(=O)c1ccccc1C(=O)OCC(=O)NCCc1c[nH]c2ccccc12)NCCc1c[nH]c2ccccc12	?	?	-12.7%	-6.5%	.	18.8%[2.33 µM]
COc1ccc(C(=O)/C=C/c2cccs2)c(OC(=O)N2CCOCC2)c1	-5.1%	-7.1%	-1.0%	14.8%	11.5%	17.4%
CC1=NOC(=O)/C1=C\c1ccc(-c2cc(Cl)ccc2Cl)o1	?	?	0.597µM*	?	17.8µM*	?
COc1cccc(-c2cn3c(n2)sc2cc(C(=O)NCCCc4ccccc4)ccc23)c1	-26.6%	2.4%	.	8.7%	.	-1.4%[59 µM]
O=C(Cc1cccc2ccccc12)Nc1ccc(O)cc1C(=O)O	-26.9%[57.1 µM]	-10.4%	26.7µM*	0.5%	0.8%	70.8µM*
CC(=CC(=O)c1ccccc1)c1ccccc1	135.2%	.	-10.0%	136.6%	.	.
Cc1cc(C)n(CC(=O)NNC(=O)C2CC(=O)N(Cc3ccccc3Cl)C2)n1 (stereo not given)	-3.7%	-1.3%	0.8%	35.7%	26.0%	44.7µM*
CCOc1ccc(N2CCCn3c2nc2c3c(=O)n(CCc3ccccc3)c(=O)n2C)cc1	.	-16.8%	.	.	14.1%	3.16µM*
O=C1COc2cc(S(=O)(=O)NCc3ccco3)c(Cl)cc2N1	-21.4%	50.1µM*	.	24.2%[57 µM]	.	?
CCOC(=O)c1ccc(NC(=O)c2ccc3c(c2)c(C)c(C)n3Cc2ccc(F)cc2)cc1	-24.4%	-13.8%	.	9.4%	.	-3.1%[59 µM]
CCOc1ccc(C(=O)NCCc2sc(-c3ccc(F)cc3)nc2C)cc1	-8.9%	-2.2%	.	48.3%	.	7.8%[59 µM]
CC(=O)c1ccc(N2CCN(C(=O)CCC(=O)c3cccs3)CC2)cc1	-22.0%	-3.3%	-9.7%	78.3%	15.5%	12.3%
CSc1ccc(S(=O)(=O)N2CCC(C(=O)N3CCc4ccccc4C3)CC2)cc1	-13.0%	-18.2%	-1.0%	12.4%	21.5%	39.8µM*
